Bioassay records: PubChem, National Center for Advancing Translational Sciences (NCATS)
Only some compounds are listed: those with a hit (about 6.3% of all), similar ones and a draw of the others.
Gal4-VP16 FLuc = VP16 counterscreen qHTS for inhibitors of ROR gamma transcriptional activity. AID 2546, 2010. 310,000 tested, 3.5% active. Drosophila S2 Gal4-VP16 UAS-luciferase, luminescence, 20 h. Potency, µM (top dose mostly 53.6 µM), most hits filed as inhibitors;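 further: Gal4-VP16 expression switched on by copper sulfate through the metallothionein promoter; nearly all actives have a fitted effect of over 50% in size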
RORg inh = qHTS for inhibitors of ROR gamma transcriptional activity | Potency, µM (doses to about 53.6 µM), hits mostly inhibitors | Drosophila S2 Gal4-RORgamma UAS-luciferase reporter, 20 h | AID 2551, 2010 | 310,000 tested, 5.4% active; further: nearly all actives have a fitted effect of over 60% in size
Target sequence (P51450 whole entry, looked up, the tested form may be a part): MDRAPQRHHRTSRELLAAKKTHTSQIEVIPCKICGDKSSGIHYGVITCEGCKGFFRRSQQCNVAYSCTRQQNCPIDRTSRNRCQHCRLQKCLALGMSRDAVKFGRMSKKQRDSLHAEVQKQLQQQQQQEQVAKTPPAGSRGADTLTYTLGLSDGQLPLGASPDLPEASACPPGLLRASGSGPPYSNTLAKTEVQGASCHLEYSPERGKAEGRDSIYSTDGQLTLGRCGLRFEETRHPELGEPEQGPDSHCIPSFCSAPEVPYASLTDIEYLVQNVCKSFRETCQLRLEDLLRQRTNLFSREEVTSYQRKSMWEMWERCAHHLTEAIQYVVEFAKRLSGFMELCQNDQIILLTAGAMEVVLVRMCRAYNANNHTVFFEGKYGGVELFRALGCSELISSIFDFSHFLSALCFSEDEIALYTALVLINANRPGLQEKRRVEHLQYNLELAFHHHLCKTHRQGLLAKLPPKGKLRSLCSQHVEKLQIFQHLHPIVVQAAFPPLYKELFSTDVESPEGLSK
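Read-out: Photinus luciferase luminescence; inhibitors lower reporter signal. Insect Schneider cells with Gal4-ROR gamma fusion under metallothionein promoter, UAS reporter; 700 uM final copper sulfate induction, 20 hr, ambient temperature.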
S2 tox = Viability Counterscreen for Primary qHTS for Inhibitors of ATXN expression | S2 cells (HEK-293 line with an ATXN2-luciferase reporter) viability, CellTiter-Fluor protease fluorescence, 24 h | Potency, µM (highest dose often 56.7 µM), most hits filed as cytotoxic | 400,000 tested, 0.49% active | AID 651635, 2014; further: nearly all actives have a fitted effect of over 40% in size
HepG2 viability = qHTS for Inhibitors of TGF-b: Cytotox Counterscreen | HepG2 CAGA-GFP viability, ATP luminescence, 18 h | Potency, µM (doses to about 46.1 µM), actives largely listed as cytotoxic | 410,000 tested, 0.76% active | AID 588856, 2011
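HepG2 CAGA-GFP cells (1000/well, DMEM with 1% FBS) received compound, then TGF-beta at 500 pg/mL final, and were incubated 18 hours at 37 degrees C. Viability was read by CellTiter-Glo luminescence. Media-only wells were set as complete cell-killing and DMSO as no toxicity.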
TGFb inhibitor = qHTS for Inhibitors of TGF-b. HepG2 CAGA-GFP TGF-b/SMAD3 reporter, GFP fluorescence, 18 h; TGF-beta stimulated, 500 pg/mL final. Potency, µM (doses to about 46.1 µM), actives largely listed as inhibitors. 410,000 tested, 1.2% active. AID 588855, 2011; further: nearly all actives have a fitted effect of over 65% in size
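GFP signal (ex488/em500-530) from TGF-beta-stimulated HEPG2 CAGA-GFP cells, 500 pg/mL final, 18 h at 37 degrees C in DMEM plus 1% FBS, normalized to unstimulated and DMSO-stimulated controls.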
ATXN2 expr inh = Primary qHTS for Inhibitors of ATXN expression | 360,000 tested, 0.72% active | HEK-293 ATXN2-luciferase reporter, luminescence, 24 h | AID 1745845, 2022 | Potency, µM (doses to about 57 µM), actives largely listed as inhibitors; further: nearly all actives have a fitted effect of over 55% in size
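ATXN2-luciferase reporter cells (luciferase flanked by upstream and downstream ATXN2 gene portions) were treated 24 h at 37 °C with compounds at up to 57 uM. SteadyGlo luminescence gave expression; GF-AFC fluorescence gave viability.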
Each line names hits and unclear results; the compound was inactive in the other large screens. The call rests on the fitted dose curve; in most records, active means well fitted curve in the direction sought with a large enough effect; inconclusive means small, poorly fitted or top-dose-only effect, or another doubt; inactive means no such curve, though single readings can be large; an effect the other way counts as inactive or inconclusive.

O=C1C=C(N(CCO)Cc2ccccc2)c2ccccc2C1=O	Gal4-VP16 FLuc inconclusive, RORg inh 7.08µM, HepG2 viability 10µM, TGFb inhibitor 8.91µM, ATXN2 expr inh 26.7µM (no result: S2 tox)
Cc1ccc2[nH]c3c(=O)n(CC(=O)N(CCN(C)C)Cc4ccccc4)ncc3c2c1	TGFb inhibitor 11µM (no result: Gal4-VP16 FLuc, RORg inh)
Cc1cc(Cl)ccc1C(O)c1ncc(-c2cccc3ccccc23)[nH]1 (centres undefined)	TGFb inhibitor 13µM (no result: Gal4-VP16 FLuc, RORg inh)
C/C(=N/NC(=O)CNC(=O)c1ccco1)c1ccco1	none
CC(C)[C@@H]1C(=O)N(S(C)(=O)=O)[C@H]2CCN(C(=O)/C=C\CN3CCCCC3)[C@@H]12	none (no result: S2 tox, HepG2 viability, TGFb inhibitor, ATXN2 expr inh)
CCOc1ccc(NC(=O)c2nc(S(=O)(=O)Cc3ccccc3)ncc2Cl)cc1	HepG2 viability 11µM, TGFb inhibitor 11µM (no result: Gal4-VP16 FLuc, RORg inh, S2 tox, ATXN2 expr inh)
O=C1C=C(c2n[nH]nc2-c2ccccc2)C[C@@H](c2ccc(F)cc2)C1	TGFb inhibitor inconclusive, ATXN2 expr inh inconclusive (no result: Gal4-VP16 FLuc, RORg inh)
NS(=O)(=O)c1ccc(CCNC(=O)CSc2nc3ccsc3c(=O)n2CCCCCC(=O)O)cc1	RORg inh 7.9µM
COc1cc(C(=O)NC(=S)N(CCc2ccccc2)CCc2ccccc2)cc(OC)c1OC	Gal4-VP16 FLuc 0.79µM, RORg inh 0.4µM, S2 tox inconclusive, TGFb inhibitor inconclusive
O=C(COC(=O)/C(=C/c1cccs1)c1cccs1)NC(c1ccccc1)c1ccccc1	TGFb inhibitor 13µM
COc1ccc(CNC(=O)CCCc2nnc3n(CCC(C)C)c(=O)c4sccc4n23)cc1	TGFb inhibitor inconclusive (no result: Gal4-VP16 FLuc, RORg inh, S2 tox, ATXN2 expr inh)
O=C(CCc1ccc(Oc2cc([N+](=O)[O-])cc([N+](=O)[O-])c2)cc1)N1CCCCC1	Gal4-VP16 FLuc 12.6µM, RORg inh inconclusive, TGFb inhibitor inconclusive
COC(=O)c1ccc(CNC(=O)CN2C(=O)NC(Cc3ccccc3)(c3ccccc3)C2=O)cc1 (centres undefined)	S2 tox inconclusive (no result: Gal4-VP16 FLuc, RORg inh, ATXN2 expr inh)
Cc1nnnn1/C(=C\c1ccccc1)C(=O)OCC(=O)NC(C)(C)C	Gal4-VP16 FLuc 20µM, RORg inh 13µM, S2 tox inconclusive, TGFb inhibitor inconclusive
CCN(CC)S(=O)(=O)c1ccc2c(c1)N(CC(=O)NCCCN1CCN(c3cc(Cl)ccc3C)CC1)C(=O)CO2	HepG2 viability 13µM, TGFb inhibitor inconclusive, ATXN2 expr inh inconclusive (no result: Gal4-VP16 FLuc, RORg inh, S2 tox)
O=Cc1cn(CCC(=O)O)nc1-c1cccc2ccccc12	Gal4-VP16 FLuc 11.2µM, RORg inh 3.16µM
Cc1cc(C)cc(CN2CCOc3ccc(CN4CCC(O)(c5cccnc5)CC4)cc3C2)c1	none (no result: Gal4-VP16 FLuc, RORg inh, HepG2 viability, TGFb inhibitor, ATXN2 expr inh)
Cn1nnc(NC(=S)NC(=O)/C=C/c2ccco2)n1	none
CCCC[C@H](NC(C)=O)C(=O)N[C@H]1CC(=O)NCCCC[C@@H](C(N)=O)NC(=O)[C@H](Cc2c[nH]c3ccccc23)NC(=O)[C@H](CCCN=C(N)N)NC(=O)[C@@H](Cc2ccccc2)NC(=O)[C@H](Cc2cnc[nH]2)NC1=O	none (no result: S2 tox, HepG2 viability, TGFb inhibitor, ATXN2 expr inh)
CCN(CC)c1ccc(/C=N/NC(=S)NCc2ccccc2)cc1	Gal4-VP16 FLuc 4µM, RORg inh 1.3µM
S=C(Nc1ccccc1)Nc1ccccc1C#Cc1ccccc1	Gal4-VP16 FLuc inconclusive, RORg inh 11.2µM (no result: S2 tox, HepG2 viability, TGFb inhibitor, ATXN2 expr inh)
CCOC(=O)c1sc2nc(CC(=O)OC)nc(NCc3ccco3)c2c1C	none
Cc1ccc(C)c(N2CCN(C(=O)CN3C(=O)COc4ccc(S(=O)(=O)N5CCC(C)CC5)cc43)CC2)c1	none (no result: Gal4-VP16 FLuc, RORg inh)
COc1ccc(C(=O)CSc2nnc3ccccn23)cc1OC	none (no result: ATXN2 expr inh)
Cc1cc(OCC(=O)N2CCOCC2)ccc1NC(=O)c1ccccc1C	Gal4-VP16 FLuc inconclusive, RORg inh 10µM
CC(=O)Nc1ccc(S(=O)(=O)Nc2ccc3c(c2)C(=O)OC3)cc1	Gal4-VP16 FLuc 11.2µM, RORg inh inconclusive (no result: S2 tox, HepG2 viability, TGFb inhibitor, ATXN2 expr inh)
CC(C)Cc1ccc(C(C)CC2=CCC(CN(C)C)C2=O)cc1 (centres undefined)	HepG2 viability 7.94µM, TGFb inhibitor inconclusive, ATXN2 expr inh inconclusive (no result: Gal4-VP16 FLuc, RORg inh, S2 tox)
